Whole data set: some 25,000 sequences, median “ln(normalized median fluorescence intensity)” near 6.7, cut for the highest 2% near 10. The list comes from a sample in which the highest values are over-represented; it also holds similar and randomly drawn sequences.
test system: PfHDP1 homeodomain (GST-tagged); test: gcPBM binding intensity (ln(normalized median fluorescence intensity)); higher = stronger DNA binding
Outline: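 In this array assay, P. falciparum DNA-binding domains with a GST tag, expressed in E. coli, were applied for 1 h to primer-extended double-stranded 36-bp intergenic genomic probes and negative controls on an Agilent 4 × 180k array. Bound protein was visualised with Alexa488 anti-GST antibody at 488 nm. Binding intensity is the highest Masliner-normalised natural-log median intensity across replicate spots of either probe orientation.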

Row | Sequence | gcPBM binding intensity (ln)
1 | GTACACCTATAATATACACACAACAAATATGCACAT [CACACA_site6603] | 10.2
2 | AATCCACTTTTTTATGTTATACAATATAAATTAAAT [XGTACX_negctrl_site446] | 6.71
3 | TTTATATTATTATATCTTATTAATTATTTATCATTT [TGCATGCA_negctrl_site73] | 6.23
4 | AACAAATGTTAAATGTTTAAGGAGAAAATAAAGACA [CACACA_negctrl_site1163] | 6.75
5 | ATTTCGTAATTTATATCACACACATATATATATAAT [CACACA_site9021] | 6.84
6 | AATGCTATCATTAATGCACACATTTAAACTTAATAT [CACACA_site5878] | 10.6
7 | CAATTTATTATATATGTGCACATATAATTTTACAAA | 10.4
8 | ATTTTTATATAATGAACACACATATTATATCATTTA [CACACA_site1572] | 6.51
9 | ATATATATCTTTTGTGTGCACATATATATAATATAT | 10.9
10 | ATGACTCTCAAGTTTGCACACATTTATATTTTTTAA [CACACA_site2605] | 10.5
11 | GCATCATTTATTTGCACACCTATTATATACTTTTTA [CACACA_site2098] | 10.7
12 | GTATTATATTTCAACTGTACGTAAAACTATTAAAAT [XGTACX_site3679] | 6.55
13 | GTTGCACAATGTTACACACACAATATAGATCGTTAA [CACACA_site6717] | 9.91
14 | TTGTATTCATAACAACGTACATATTTTGTAACTAAA [XGTACX_site4029] | 6.26
15 | ATATAATATATATATTGTACATATATTTATAAGCAT [XGTACX_site3726] | 6.5
16 | AAAATATAATATAATGCACACATAAAAAAAAAAAAA [CACACA_site7989] | 9.84
17 | ATTTTAAAAAGGATAGTGCAAATGTTAAAATAGGAC | 9.91
18 | GAAAAATTAATAAATAAACACACATATATATATATA [CACACA_site8835] | 9.29
19 | AATATATAGAAACACACACACAAAAAAAAAAAAAAA [CACACA_site1326] | 6.47
20 | TATTAATATATAGTAGTGCAATAAAGATATACTGAA | 9.67
21 | AAATTATTAAGTGATATAATATTCTATAGATGGGGA [CACACA_negctrl_site168] | 6.76
22 | AATAAATACTAAATGGTGCAAAATTTTTTAACACTG | 10
23 | ATATAAATACGGTGTGCACACACATAATATATATAT [CACACA_site2271] | 11.1
24 | TTCCAAAAAATTATTACACACATATGGGCACATATA [CACACA_site679] | 6.54
25 | AACCATTTTAAATATGCACACAGATGCACTAACACA [CACACA_site8565] | 10.5

Row | Sequence | gcPBM binding intensity (ln)
26 | TATTATTTACCTTGCTAGTTCGTTCCAAATTTTATG [XGTACX_negctrl_site197] | 7.19
27 | CATATATGTTATATTTAACACACATATAAGGTACAT [CACACA_site8105] | 6.51
28 | TATGCACCCAGACACACACACACAACTAAAAAATAA [CACACA_site2567] | 8.1
29 | ATATTTATACTATACACACCCAATTTAAAAAAAAAT [CACACA_site1163] | 7.11
30 | AAAATGAAGAAGTGCACACATATATATATTTATATA [CACACA_site507] | 9.11
31 | GAGAAATGGGGACACACACACATATTATATATATAT [CACACA_site4943] | 8.53
32 | TTATAATTTTAATGTGCACACAATTAAAATATTATA [CACACA_site5172] | 10.2
33 | ATAATATAAATACAAACACACAATTGTGTCCACATT [CACACA_site6920] | 6.79
34 | ACAAATAAATAAATATGTACTTAATTATATAATTGA [XGTACX_site5626] | 6.16
35 | TATTTTTATTATATGGTGCATATATACATACATATA | 9.96
36 | TGTATGTATAATTGAGTGCACAGAAAAAAAAAAGAA | 10.6
37 | TCATTAAATGTTTAGGTGCATACTTTAATTTTTAAT [GTGCAC_site9906] | 9.31
38 | TGTAATATATGTATTGCACACCTATAACCATTATTT [CACACA_site8422] | 9.86
39 | TTTTTTTTTTTTTGCACACACATATATAAATATATA [CACACA_site3949] | 9.41
40 | TAATTTTTCCTTTTTGCACACATTAACGTCGACGAA [CACACA_site4025] | 10.8
41 | TAAATAATAATAAATGTGCACAGGTATTAACAAAAA [GTGCAC_site9988] | 10.6
42 | GTAATTTTTTTCTATACACACATATCTATAATATAT [CACACA_site7284] | 6.94
43 | AACGATATCTGTACTACACACATTATGTCATCCTAT [CACACA_site5374] | 6.81
44 | ACTATCATTTTTTTAACACACAAAAAAAATAAAATA [CACACA_site3519] | 6.44
45 | ACAGGAAAAAACAATTGTACATGTATATATATATAT [XGTACX_site7677] | 9.16
46 | TAATATTTTAATTGTGTGCACATTAATATTATAAAA | 10.3
47 | ATATATATATATAGTGCACACATATAAAATATATAT [CACACA_site8884] | 10.3
48 | TTTTTTTTTTTTTTTTGTACATATTTTTAAACTATA [XGTACX_site2897] | 6.24
49 | GAAAAATTAAAAATAACACACACATATATATATTTA [CACACA_site8896] | 6.38
50 | AGTAGTCTGGAGAAAAGTACACAGTATCTGGTAACA [XGTACX_site2034] | 6

Row | Sequence | gcPBM binding intensity (ln)
51 | TCTTGTTCGCCCTATTGTACAAACATATATTGTGAT [XGTACX_site2884] | 7.27
52 | GTGTATTTGGTGCGCACACACATGCAAAAAGAAATA [CACACA_site4768] | 9.15
53 | ATTTTTTTTTGTGTATATAAATAAATAAATATATAT [GTGCAC_negctrl_site603] | 6.47
54 | ATTTATATAAAGAATGTACACACAGAAATGCACCCA [CACACA_site8715] | 10.7
55 | TTGTGTTATCCTTTTTTAGATCAACTATTTTTATTC [CACACA_negctrl_site145] | 6.32
56 | AACATGCAAACATGCACACAGAAAAAAAAAATATAT [CACACA_site1565] | 9.37
57 | AAAATATAATATAATGCACACATAAAAAAAAAATCA [CACACA_site7922] | 10.2
58 | AATAATGTATAATGATGTACAAAAAAGGAAGACATA [XGTACX_site2474] | 7.43
59 | AATATATATATTAGAGTGCACATAATTATTTGCTAA | 8.88
60 | AAAAAAAAATATATATATATATATATATTTATGTAT [GTGCAC_negctrl_site483] | 6.92
61 | TTCCAAAAAATTATTACACACATATGAGCACATATA [CACACA_site4543] | 9.16
62 | ATATATAAACTGAAGGGTACAATGAAAAAAGAACTT [XGTACX_site7219] | 6.81
63 | TATAATATAATTAAAAGTACTTAAAAAAGAATGAAA [XGTACX_site1157] | 6.99
64 | TACATATTGCACAAATAAAAAAGAACAAAAAAAAAA [CACACA_negctrl_site1200] | 10.9
65 | TATTTTCATTTGCGCGCACACAATAATAATTTTTGG [CACACA_site3525] | 8.28
66 | TTATATATTTATAAATGTACGTATAAGAATTTAATT [XGTACX_site8541] | 6.68
67 | AAAATGCATTTGATGTGTACGCATTATAAAGAACAA [XGTACX_site4203] | 7.39
68 | ATATACACATATACATGTACAAATATATATACACAT [XGTACX_site2986] | 6.9
69 | TATATTTAGAATACAATCTTAAAGTTGAAATAAAAT [CACACA_negctrl_site1292] | 6.03
70 | CCACGAGAATATATAGTGCATAATAATTTTTTTTTG | 8.82
71 | GAATAAATTAAAAATGCACACTTTGATGGGTACATT [CACACA_site5220] | 8.68
72 | TATATATCAAAAATATGTACACAGAAATATATATTA [XGTACX_site6997] | 6.96
73 | TTTCCGTATAATTTTGCACACGAATATAAATTTGAT [CACACA_site137] | 10.3
74 | TTACATAATATATGTACACACGCAAATACTTAGAAT [CACACA_site320] | 6.63
75 | AACAATAAATTATTATGTACACATATATTATATATA [XGTACX_site4629] | 6.47

Row | Sequence | gcPBM binding intensity (ln)
76 | AAACATAAAGAAAAAAAAAATATATATTTATTTATT [GTGCAC_negctrl_site357] | 6.33
77 | TTAACCTTTTGATATTGTACCCATAATCTAATACAA [XGTACX_site769] | 6.47
78 | ATATATATATTAATTACACACAAAAAAAAAAAAAAA [CACACA_site1165] | 7.49
79 | AGTATAAGCATTATTGTGCACATAATTATAATTTTT | 11
80 | AAATGTGAAAAAGAGTGTACCCGACTTGAAATTAAG [XGTACX_site8621] | 6.92
81 | TGTATAAAAGTTTATACACACATTTGATATATTTCA [CACACA_site6606] | 6.58
82 | ACATGTCAAACATTTGCACACAAAAAAATAAAAATT [CACACA_site691] | 10.2
83 | TTAATAATAAAAAGGAGTACACTAATATACTATAAA [XGTACX_site2346] | 6.35
84 | TCGTAGTTACTATGGCAAGAAAATAAACGGTCTTGT [GTGCAC_negctrl_site684] | 6.6
85 | AAATAATATAAATACACACACACATATATAAATACA [CACACA_site4465] | 7.06
86 | ATATTTGTATAAATTGCACACTTTATTTTTTTTAAG [CACACA_site1558] | 9.86
87 | TGTAGACTACATAGTAGTACATAATATATACATATA [XGTACX_site367] | 6.21
88 | ATGAATCCTTAATATGAACACACAAATATATTACAC [CACACA_site7943] | 6.7
89 | TCTAATTATCACATTGCACACACATTTCCTTTTACA [CACACA_site9140] | 9.66
90 | TGCACAAAATTATGCACACACCTAAAATTAATTTTT [CACACA_site5596] | 10.8
91 | AAAAAAAATGGATGATCACACACTTCATAAAAATTG [CACACA_site2213] | 6.14
92 | TACATATAAACAATAACACACACCTAGGTACATGGA [CACACA_site8178] | 6.49
93 | TAATAAAATATGTACGTGCACATAATTATACTAAAA | 10.5
94 | GTTGTTATATAAAATTGTACATAAAAAACAAAATAT [XGTACX_site5313] | 6.8
95 | CCTATAAAACCATATACACACATATAAATAAAAAAA [CACACA_site7809] | 6.58
96 | TTTGTTCATATTATTGTGCACTTAAACGTAACAAAA [GTGCAC_site9505] | 10.1
97 | ATATTACCCATATATGCACACATTGTAGTTATTTAT [CACACA_site2636] | 9.18
98 | TCTTTTATGCACATTGAGTAAACAACATATTTTTAA [TGCATGCA_negctrl_site561] | 10.9
99 | ATCATTTGCTCACGCACACACACATAAAAAGAAAAA [CACACA_site4349] | 9.55
100 | TTATATATATATAATACACACATAATAATATATTTA [CACACA_site3038] | 6.67

— the supplement of paper PMC11417369
